Assay outcomes deposited in PubChem BioAssay by several laboratories.
NFkB transloc pot = enhances IL-1B driven NFkB nuclear translocation | HUVEC IL-1B NFkB p65 nuclear translocation imaging | activation, % at 2 µM | 0.3% of 94,000 active | AID 819;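 active = activation above 40%, about the mean plus 3 SD, also judged a hit on visual image review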;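 also: percent activation is computed from the nuclear over cytoplasmic p65 intensity ratio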
HUVEC tox IL1B = HUVEC cytotoxicity counter-screen, IL-1B stimulated. AID 845. HUVEC cell count loss, Hoechst imaging. 0.41% of 94,000 active. cell count reduction, % at 2 µM;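 active = cell count reduction more than 3 SD above the screen-wide mean, cut at about 70% in these data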;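 also: normalized per plate to untreated control cells as the no-loss baseline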
Phagocyt inh = blocks phagocytosis by macrophages; J774A.1 macrophage IgG-bead phagocytosis, imaging; inhibition, % at 5 µM; 0.07% of 110,000 active; AID 1029;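 active = inhibition above the mean of the plate negative controls plus 5 SD, cut at about 13% in these data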;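 also: phagocytic index as fraction of beads internalized from green versus red external bead signal; plate controls were DMSO negative control for no effect and cytochalasin-D positive control for full effect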
NFkB transloc inh = blocks IL-1B driven NFkB nuclear translocation in HUVEC cells; HUVEC IL-1B NFkB p65 nuclear translocation imaging; inhibition, % at 2 µM; 0.43% of 94,000 active;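 active = inhibition above about 30% together with a positive call from visual inspection of the well image, limit read from the data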;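 also: nuclear over cytoplasmic p65 intensity ratio measured by imaging; 0% = IL-1B stimulated DMSO wells and 100% = unstimulated DMSO wells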
PTK2B oligo ant = blocks oligomerization of human Pyk2 in cells; 0.83% of 99,000 active; Q293 cells, Pyk2 FERM NanoBiT luminescence; hits give low values; z-score (the deposit names both 25 µM and 10 µM); Q14289;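 active = Z-score of -3 or lower, scaled per plate to the spread of control and sample wells; inactive = z-score above -3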;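 also: negative z-score means lost luminescence so less FERM oligomerization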
Target sequence (Q14289 whole entry, looked up): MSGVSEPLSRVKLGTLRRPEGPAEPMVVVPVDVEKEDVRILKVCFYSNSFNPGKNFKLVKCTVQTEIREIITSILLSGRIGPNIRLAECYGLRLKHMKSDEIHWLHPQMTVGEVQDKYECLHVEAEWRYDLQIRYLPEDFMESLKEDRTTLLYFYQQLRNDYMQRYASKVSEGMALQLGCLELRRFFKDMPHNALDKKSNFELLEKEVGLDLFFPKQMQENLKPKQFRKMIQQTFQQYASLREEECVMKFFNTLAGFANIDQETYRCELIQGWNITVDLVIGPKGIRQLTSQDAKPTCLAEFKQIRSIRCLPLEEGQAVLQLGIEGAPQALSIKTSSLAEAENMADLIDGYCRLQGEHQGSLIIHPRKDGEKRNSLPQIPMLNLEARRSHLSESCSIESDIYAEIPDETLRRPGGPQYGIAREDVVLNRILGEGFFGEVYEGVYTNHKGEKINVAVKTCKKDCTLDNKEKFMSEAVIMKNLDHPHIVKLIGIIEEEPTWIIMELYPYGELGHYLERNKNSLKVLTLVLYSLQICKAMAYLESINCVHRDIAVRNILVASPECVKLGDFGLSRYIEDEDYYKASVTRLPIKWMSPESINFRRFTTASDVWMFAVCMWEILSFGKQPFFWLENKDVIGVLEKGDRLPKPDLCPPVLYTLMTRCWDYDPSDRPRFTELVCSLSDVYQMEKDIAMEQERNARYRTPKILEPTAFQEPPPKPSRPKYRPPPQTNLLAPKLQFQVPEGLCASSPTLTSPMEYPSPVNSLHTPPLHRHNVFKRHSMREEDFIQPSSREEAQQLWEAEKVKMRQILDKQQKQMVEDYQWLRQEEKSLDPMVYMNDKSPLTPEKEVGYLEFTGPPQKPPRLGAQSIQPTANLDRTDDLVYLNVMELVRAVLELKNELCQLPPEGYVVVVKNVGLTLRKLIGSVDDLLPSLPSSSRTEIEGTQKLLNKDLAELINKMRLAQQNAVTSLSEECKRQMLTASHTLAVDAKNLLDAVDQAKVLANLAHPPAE
* marks the source's active call; other numbers are inactive results; . = no result shown; [ ] = dose if it differs, or a comment. The list is not random: actives were taken first. Their share in the collection is about 1.4%.

SMILES	NFkB transloc pot	HUVEC tox IL1B	Phagocyt inh	NFkB transloc inh	PTK2B oligo ant
CS(=O)(=O)Nc1ccc2c(c1)C(=O)OC2	57*	-11	0	-58	0.02
CCN(c1ccc(C)c(C)c1)S(=O)(=O)c1ccc2c(c1)CCN2C(=O)CCC(=O)O	54*	-12	-1	-54	0.52
Cc1cccc(/C=C2\CS/C(=C\c3cccc(C)c3)C2=O)c1	-54	-10	0	54*	-0.44
Cc1ccc2nc(-c3ccc(Br)o3)oc(=O)c2c1	17	0	-3	-17	-1.3
CCCCNC(=S)Nc1ccccc1F	-6	90*	9	6	-0.07
CCCS(=O)(=O)c1c(S(=O)(=O)CCC)c2cnccn2c1C(=O)c1ccc(CC)cc1	6	10	.	-6	0.08
CCn1nc(C(=O)OCC(=O)c2c[nH]c3ccccc23)c2ccccc2c1=O	28	-24	0	-28	-2.5
CCc1[nH]nc2c1C(c1ccsc1)C(C#N)=C(N)O2 (stereo not drawn)	-8	-43	.	8	-0.56
Cc1ccc(S(=O)(=O)N2CCOCC2)c(C)c1NS(C)(=O)=O	.	.	-5	.	0.21
CCn1c(=O)n(CC)c2cc(S(=O)(=O)N3CCc4ccccc43)ccc21	4	-12	0	-4	-1.8
Cc1ccc(NC(=O)C2(c3ccccc3)CC2(Cl)Cl)cc1C (stereo not drawn)	3	14	.	-3	-3.2*
CC(C)C(=O)Nc1nnc(CSCc2ccccc2F)s1	-54	-6	-1	54*	-1.2
COc1ccc(N=C2NC(=O)S/C2=C\c2ccc(N(C)C)cc2)cc1	3	-27	6	-3	-3.1*
CCOC(=O)c1nn(-c2cccc(Cl)c2)c(C)c1C(C)=O	-14	6	0	14	-0.2
COc1ccc(C2C(C(=O)c3ccco3)=C(O)C(=O)N2Cc2cccnc2)cc1OC (stereo not drawn)	10	-1	.	-10	0.41
Cc1ccc(CCC2C3=C(CCCC3=O)OC3=C2C(=O)CCC3)cc1	.	.	-1	.	-1
O=C(O)C1C(C(=O)Nc2ccc(Cl)cc2)C2C=CC1C21CC1 (stereo not drawn)	10	76*	2	-10	1.3
COc1ccc(C2c3c(-c4ccccc4O)n[nH]c3C(=O)N2CCc2ccc(OC)c(OC)c2)cc1 (stereo not drawn)	-9	-2	.	9	-3.5*
Cc1oc2c(c1C(=O)c1ccc(Cl)cc1)C(=O)C(=O)c1ccccc1-2	-9	-26	-3	9	-3.6*
Nc1nc(CSc2nnnn2-c2ccccc2)nc(N2CCCc3ccccc32)n1	-5	-12	.	5	-4*
COc1ccc(Nc2cc(C)nc(N3CCOCC3)n2)cc1	106*	-18	-3	-106	0.69
CCN(CC)c1ccc(/C=C(/C#N)c2nc3ccccc3[nH]2)c(OC(C)C)c1	4	-11	.	-4	-3.4*
CCCN1C(=O)/C(=C/C=C2\N(CC)c3ccccc3C2(C)C)SC1=S	5	-16	1	-5	-3*
Cc1ccc(N=Nc2c(=O)[nH]n3c(C)cc(C)nc23)cc1	2	9	.	-2	-3.8*
CCOC(=O)c1cccc2c1-c1ccccc1/C2=N/O	17	-129	.	-17	-2.4
SMILES	NFkB transloc pot	HUVEC tox IL1B	Phagocyt inh	NFkB transloc inh	PTK2B oligo ant
CCOC(=O)CC(=O)CSc1nc(-c2ccccc2)cc(-c2ccccc2)c1C#N	.	.	-10	.	.
Cc1ccc(C(=O)OCn2ncc(Cl)c(Cl)c2=O)cc1	-79	20	.	79*	0.48
CC[n+]1c(/C=C/C=C/N(C(C)=O)c2ccccc2)sc2cc(OC)ccc21	.	.	70*[fluoresces]	.	.
Cc1cccc(C(=O)Nc2oc(-c3ccccc3)cc2C#N)c1	26	-14	-1	-26	-1.2
CN(C)c1ccc(-c2nn3c(-c4ccccc4Cl)nnc3s2)cc1	-8	-11	.	8	-0.57
CCn1c(C)nc2cc(-c3nnc(-c4c(-c5ccccc5)noc4C)o3)ccc21	32	-20	-1	-32	-3.1*
CCOC(=O)c1nn(-c2ccccc2)c(-c2ccccc2)c1C(=O)c1ccccc1	6	6	.	-6	-3.5*
Cc1nc(-c2cccc(S(=O)(=O)N3CC(C)CC(C)C3)c2)cs1 (stereo not drawn)	28	-8	-2	-28	-3*
CCOC(=O)c1nn(-c2ccc(F)cc2)c2nc(-c3ccccc3)c(C#N)c(=O)n12	.	.	-1	.	0.11
COc1ccc(Cl)cc1NC(=O)CC(C)=O	4	7	-3	-4	1.1
O=C(NC1(C(F)(F)F)C(=O)Nc2c1c(=O)[nH]c(=O)n2Cc1ccccc1)c1ccc(Cl)cc1 (stereo not drawn)	-32	-14	-1	32*	1.5
CCOC(=O)C1CCN(C(=O)c2cccc(Cl)c2)CC1	29	-18	0	-29	0.05
COC(=O)C1=CN(C(C)C)C=C(C(=O)OC)C1c1cc(Br)c(OC)c(OC)c1	.	.	.	.	-3.6*
O=[N+]([O-])c1ccccc1S(=O)(=O)Oc1ccc(C(=S)N2CCOCC2)cc1	.	.	-9	.	.
CCCNC(=O)CC1Sc2ccccc2NC1=O (stereo not drawn)	43*	-7	0	-43	0.63
Cn1c(=O)c2c(nc(NCc3ccc4c(c3)OCO4)n2Cc2ccc(F)cc2)n(C)c1=O	-44	-29	1	44*	-2.9
CCOC(=O)c1cccc(NC(=O)CN(c2ccc(C)cc2)S(=O)(=O)c2c(C)n[nH]c2C)c1	-7	-16	-1	7	-3*
O=C(Nc1ccc(N2CCOCC2)cc1)c1cnsn1	.	.	2	.	0.13
CCOC(=O)c1nnc2ccnn2c1N	2	12	1	-2	1.4
Cc1onc(-c2ccccc2)c1C(=O)Nc1nnc(-c2ccncc2)s1	-7	-44	-4	8	-3.2*
CC(OC(=O)CN(C)S(=O)(=O)c1ccc(Cl)cc1)C(=O)Nc1cccc(Cl)c1 (stereo not drawn)	-14	2	0	14	0.54
COc1ccc(CCN2C(=O)c3[nH]nc(-c4ccccc4O)c3C2c2cccc(Cl)c2)cc1 (stereo not drawn)	-1	7	3	1	-3.5*
N#C/C(C(=O)NCc1ccccc1)=C1\SC(CCO)C(=O)N1c1ccccc1 (stereo not drawn)	-4	14	.	4	0.12
COc1cc(-c2c(C#N)c(=O)[nH]c3c2c(C)nn3-c2ccccc2)ccc1O	0	6	0	0	-3.3*
Cc1ccc(NC(=O)CN2C(=O)S/C(=C\c3ccc(-c4cccc(C(=O)O)c4C)o3)C2=O)cc1	-1	-4	3	1	.
CCCNC(=O)COC(=O)CCC(=O)c1cccs1	.	.	-4	.	.
CCc1ccc(NC(=O)C2(c3ccccc3)CC2(Cl)Cl)cc1 (stereo not drawn)	3	-4	.	-3	-3.1*
Cc1ccc(C(=O)Oc2cc(-c3ccccc3)no2)cc1	.	.	0	.	1.5
CCn1nc(NC(=O)c2ccccn2)c2cc3cccc(C)c3nc21	51*	-14	0	-51	-0.81
